Screening data from PubChem.
A selection follows.
aSyn UTR act – Activators working through SNCA 5'UTR binding (MLPCN). AID 1814. activity score, % (tested at 7.5 µM), hits read low. alpha-synuclein 5'UTR reporter, activators screen. 300,000 compounds, 7.1% hits; in the data active = activity score below about -60%
Starred values were filed as active, the others as inactive.

SMILES	aSyn UTR act
COc1ccc(NC(=O)c2ccc3c(c2)N(C)CCS3)cc1	-147.6*
Clc1ccc(/C=C/c2nc3ccccc3[nH]2)c(Cl)c1	68.2
O=C(NCc1cccnc1)/C(=C/c1ccc(-c2cccc(Cl)c2)o1)S(=O)(=O)c1ccccc1	-193.2*
COc1ccc(C2C(C(=O)c3cccs3)=C(O)C(=O)N2c2nncs2)cc1 (stereo not given)	-108.0*
O=C(Nc1ccccc1)Nc1ccc2ocnc2c1	-117.0*
CC(C)(C)c1ccc(C(=O)Nc2ccc(C=C(C#N)C#N)cc2)cc1	-175.4*
Cc1ccc(OCCOc2ccc(Br)cc2)c([N+](=O)[O-])n1	-182.1*
O=C(Nc1ccc2oc(-c3ccccc3F)nc2c1)c1ccc([N+](=O)[O-])o1	-142.3*
c1coc(-c2nnc(-c3cccs3)o2)c1	-98.9*
Clc1ccc(-c2nc(-c3ccncc3)no2)c(Cl)c1	-103.7*
Cc1ccc(Cn2c(SCc3cccnc3)nc3c2c(=O)n(C)c(=O)n3C)cc1	54.0
CC(C)(C)C1CCc2c(sc(NC(=O)c3cccs3)c2C(N)=O)C1 (stereo not given)	-157.6*
CC(/C=N/NC(=O)c1cnccn1)=C\c1ccco1	-116.7*
Cc1cccc(NC(=S)NNC(=O)c2csc3c2CCCC3)c1	-125.3*
COC(=O)/C=C/COc1ccccc1[N+](=O)[O-]	-62.8*
O=C1CCC(=O)N1CCCCCc1nc(-c2ccccc2)no1	-103.8*
COc1ccc(C(=O)C[n+]2cn(C(F)F)c3ccccc32)c(F)c1	-116.9*
CC1(C)CCCN(Cc2c(O)ccc3c(=O)c(-c4nc5ccccc5s4)c(N)oc23)C1	-125.1*
COc1cc(C)nc(N2CCCC(C(=O)NC3CCC(C)CC3)C2)n1 (stereo not given)	-145.7*
CC(C)(C)C(=O)OCc1nc(-c2ccc3c(c2)OCCO3)cs1	-140.9*
O=C(/C=C/Nc1ccc(F)cc1)c1ccc(Br)cc1	-180.7*
COc1ccc2c(c1)O/C(=C\c1ccco1)C2=O	-119.5*
O=C(NCC1COc2ccccc2O1)c1ccccc1 (stereo not given)	-137.0*
CCc1nnc(NC(=O)C=C(C)C)s1	-140.2*
Cc1c(C(=O)/C=C/c2cccs2)oc2ccc(F)cc12	-201.5*
SMILES	aSyn UTR act
c1cncc(-c2noc(-c3cccc4ccccc34)n2)c1	-225.5*
CC(=C/c1ccccc1)/C=N/NC(=O)c1cnccn1	-190.0*
O=C(CCN1CCN(c2ccccc2)CC1)N/N=C/c1ccccc1O	70.6
c1ccc(-c2csc(Nc3ncccn3)n2)cc1	-65.6*
COc1ccc(-c2cn3cccnc3n2)cc1F	-107.7*
CC(C)c1ccc(OCc2ccc(C(=O)O)o2)cc1	-94.0*
COc1cc2cc(-c3ccc(O)cc3O)nc(C)c2cc1OC	-115.9*
N/C(=N\OC(=O)c1ccccc1Cl)c1cccnc1	-167.7*
COc1cc2sc(NC(=O)c3ccco3)nc2cc1Cl	-189.0*
CN1N=C2c3ccccc3CCC2C1c1ccc(Cl)cc1 (stereo not given)	-101.2*
Cc1cccc(Nc2nc(-c3cccs3)cs2)n1	-90.5*
Nc1c(C(=O)NCc2ccccc2)sc2nc(N3CCOCC3)c3c(c12)CCCC3	64.6
COc1ccccc1N1C(=O)S/C(=C\c2cc(C)n(C)c2C)C1=O	-127.6*
Cc1ccc(NS(=O)(=O)c2ccc(-c3cnc(C4CC4)o3)cc2)c(C)c1	76.8
O=C(c1ccc2nc(N3CCCCC3)sc2c1)N1CCN(c2ccccn2)CC1	-111.5*
CCN1C/C(=C/c2ccc(N3CCOCC3)cc2)C(=O)/C(=C/c2ccc(N3CCOCC3)cc2)C1	-412.1*
CCN(CC)c1ccc(NC(=S)NCC2CCCO2)cc1 (stereo not given)	-82.8*
Cc1ccc2c(CN3CCC(C)CC3)cc(=O)oc2c1	-150.0*
Cc1cccc(NC(=O)c2cccs2)n1	-116.4*
NC(=O)c1ccccc1NC(=S)NC(=O)c1ccc(Br)o1	-123.7*
O=C(/C=C/c1ccco1)Nc1ccc2nc3n(c(=O)c2c1)CCCC3	-175.9*
Cc1cc(C(=O)CSc2nc3ccccc3o2)c(C)n1CC1CCCO1 (stereo not given)	-138.0*
Cc1ccc(NC(=O)c2cccnc2)cc1C	-104.4*
COc1ccc(-n2c(-c3ccc(Br)cc3)c[n+]3c2CCc2ccccc2-3)cc1	-91.0*
COCCCN=C(c1ccco1)n1c(=S)nc(-c2ccco2)n(CCCOC)c1=S	-87.7*
SMILES	aSyn UTR act
Cc1ccc(C(=O)CNc2ccc(C)c(Cl)c2)cc1	-68.4*
Cc1cccc2nc(=S)n(C(=O)c3ccco3)n12	-220.9*
O=C(N=Nc1c(O)[nH]c2ccc(Br)cc12)c1cc(-c2cccs2)nc2ccccc12	81.4
CCOC(=O)c1cnc(SCCc2ccccc2)nc1N	-102.2*
Oc1ccc(Nc2nc(-c3ccc4ccccc4c3)cs2)cc1	-210.0*
Cc1ccsc1/C=N\NC(=O)c1ccc2c(c1)OCO2	-96.9*
COCCCC1CCN(C(=O)c2cc(COc3cc(C)ccc3C)on2)CC1	-179.5*
C/C(=N\Nc1nc2c(s1)CCCC2)c1ccc(Cl)cc1	-100.0*
Nc1nc(Nc2ccccc2)nc(NCc2ccccc2)c1[N+](=O)[O-]	84.2
O=C(Nc1ccc(Cl)c(S(=O)(=O)N2CCOCC2)c1)c1ccc2c(c1)OCCO2	-64.9*
CC(=O)Oc1ccc2occ(C(=O)c3ccccc3)c2c1	-134.3*
Cc1nnc(SCC(=O)c2cc(C)n(-c3ccc4c(c3)OCO4)c2C)s1	-151.4*
COc1ccc(Oc2nnnn2-c2ccccc2)cc1	-86.6*
Cc1cccc(-c2cc3nc(-c4ccccc4)cc(=O)n3[nH]2)c1	-103.2*
CCOc1ccccc1-c1nn2c(Cc3ccccc3)nnc2s1	-65.8*
CN(C)S(=O)(=O)c1cccc(NC(=S)N/N=C/c2cc(Br)ccc2O)c1	69.4
N/C(=N\OC(=O)c1cc([N+](=O)[O-])ccc1Cl)c1ccccn1	-82.4*
Cc1ccc(-n2ncc3c(N4CCN(c5ccccc5)CC4)ncnc32)c(C)c1	-62.4*
Cc1ccc2nc(-c3ccc4c(c3)OCCO4)cn2c1	110.5
CC1CCC/C(=N\NC(=O)Nc2ccccc2)C1 (stereo not given)	-141.6*
CN(C(=O)c1ccc2c(Cl)c3c(nc2c1)CCC3)c1ccccc1	-223.0*
CN1C(=C2C(=O)OC(C)(C)OC2=O)Sc2ccccc21	-78.5*
COc1ncnc2sc(-c3ccccc3)cc12	-168.0*
COc1cc(/C=N/NS(=O)(=O)c2ccc(C)cc2)ccc1OCc1cccc(C(=O)O)c1	89.8
CN1CCN(C2=C(Cl)C(=O)N(Cc3ccccc3)C2=O)CC1	-119.6*
SMILES	aSyn UTR act
COc1ccc(OCCn2cnc3ccccc32)cc1	-70.1*
Oc1ccccc1-c1nnc(COc2ccccc2)o1	-87.9*
N/C(=N\OC(=O)c1cccc(F)c1)c1ccccc1	-331.0*
CC1Oc2ccccc2C=C1/C=N/Nc1ccc(C(=O)O)cc1 (stereo not given)	-95.1*
CC(=O)Nc1ccc(Nc2c3c4c(cccc4n(C)c2=O)C(=O)c2ccccc2-3)cc1	59.2
CCCCn1nnc(NC(=S)NC(=O)c2cccs2)n1	-114.1*
Cc1cccc(-c2cc3nc4c(c(N5CCOCC5)n3n2)CCCC4)c1	-113.8*
Nc1ccc(-c2nc3cc([N+](=O)[O-])ccc3o2)cc1	-145.6*
C/C(=N\NC(=O)c1cccc([N+](=O)[O-])c1)c1cccs1	-81.3*
COc1cc(-c2noc(C)c2C#Cc2ccsc2)cc(OC)c1OC	68.8
O=C(O)c1cccc(-c2nnn(Cc3ccccc3)n2)c1	-84.6*
CN(C)c1ccc(-c2nnn(Cc3ccccc3Br)n2)cc1	-65.8*
Cc1cc(C(=O)CSc2nnc(N)s2)c(C)n1C1CC1	-88.1*
CC(C)(C)n1cnc2cc(NC(=O)c3ccccc3)ccc21	-136.6*
Cc1cc2ccccn2c1C(C[N+](=O)[O-])c1ccc(N(C)C)cc1 (stereo not given)	-79.6*
COc1ccccc1NC(=O)N1CCC(c2nc3cc(C)c(C)cc3[nH]2)CC1	74.3
C/C(N)=C(/C#N)C(=O)CSc1nc2ccc(C)cc2[nH]1	-182.9*
COC(=O)c1[nH]c2c(c1C)C(=O)CC(c1cccs1)C2 (stereo not given)	84.6
Cc1cc2ccc3ccccc3c2cc1CN(C)C	-75.9*
